Screening data deposited in PubChem BioAssay by National Center for Advancing Translational Sciences (NCATS).
Vaccinia Venus – qHTS for Stage-Specific Inhibitors of Vaccinia Orthopoxvirus: Venus Reporter Primary qHTS; actives 0.46% (n = 330,000); Vaccinia virus Venus reporter expression, fluorescence; AID 720580, 2013; Potency, µM (top dose mostly 36.5 µM), without a hit: at the highest dose activity change, negative = inhibition, actives largely listed as inhibitors; calls by dose curve; tested in A549 cells; further: potency means the concentration at half of the fitted maximal effect; nearly all actives have a fitted effect of over 30% in size
Marburg entry inh – qHTS for inhibitors of binding or entry into cells for Marburg Virus; Marburg virus pseudotyped entry inhibition, cell reporter; Potency, µM (doses to about 37.8 µM), for the others: top-dose activity change, negative = inhibition, usual class: inhibitors; actives 1.8% (n = 300,000); calls by dose curve; tested in HEK293 cells; further: potency means the concentration at half of the fitted maximal effect
HCMV inh – qHTS Assay for inhibitors of the human cytomegalovirus (HCMV). HFF cells, HCMV-luciferase reporter, 72 h; active compounds read low. activity change, negative = inhibition, % at 57.5 µM. actives 4.5% (n = 410,000). AID 1259415, 2018; in the data active means activity change below about -60%; inconclusive means no clear call, values can overlap the other calls; inactive means above about -39%
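Inhibition of viral replication was scored as loss of reporter luminescence in HFFs infected with HCMV-luciferase (MOI 1 PFU/cell) for 72 h; compounds tested at 2 doses, normalized to buffer and Salinomycin controls.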
Lassa entry inh – qHTS for Inhibitors of binding or entry into cells for Lassa Virus | Potency, µM (doses to about 37.9 µM), for the others: top-dose activity change, negative = inhibition, hits mostly inhibitors | Lassa virus pseudotype entry inhibition, cell reporter | actives 1.2% (n = 300,000); calls by dose curve; tested in HEK293 cells; further: potency means the concentration at half of the fitted maximal effect; nearly all actives have a fitted effect of over 50% in size
VACV mCherry inh – qHTS for Stage-Specific Inhibitors of Vaccinia Orthopoxvirus: mCherry Reporter Primary qHTS; Potency, µM (top dose mostly 36.5 µM), without a hit: top-dose activity change, negative = inhibition, most hits filed as inhibitors; Vaccinia virus mCherry reporter infection, fluorescence; actives 0.63% (n = 310,000); AID 720579, 2013; calls by dose curve; tested in A549 cells; further: potency means the concentration at half of the fitted maximal effect; nearly all actives have a fitted effect of over 35% in size
HCV inh – qHTS Assay for Inhibitors of Hepatitis C Virus (HCV); Huh7.5.1 HCVcc-Cre infection, luciferase reporter, 44 h; Potency, µM (titrated, usually from 41.8 µM), without a hit: top-dose activity change, negative = inhibition, hits mostly inhibitors; actives 3.4% (n = 340,000); AID 651820, 2012; active means well fitted inhibition curve with a large enough effect; inconclusive means small, poorly fitted or top-dose-only effect, or another doubt; inactive means no such curve, though single readings can be large or run the other way; further: potency means the concentration at half of the fitted maximal effect
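Infectious HCVcc-Cre (~0.5 moi) was added to cells just after compound, with cells seeded 4 h earlier at 1,000 per well. Luciferase activity after 44 h culture reported infection; substrate was incubated 15 min at room temperature before reading.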
* marks the source's active call; other numbers are inactive results; i = inactive; ? = inconclusive; / = no result shown; [ ] = dose if it differs, or a comment. The list is not random: actives were taken first. Their share in the collection is about 7.8%. On the % scale 0 is the no-effect control and ±100 the full control effect.

SMILES	Vaccinia Venus	Marburg entry inh	HCMV inh	Lassa entry inh	VACV mCherry inh	HCV inh
O=C(NCc1ccccc1)/C(=C/c1ccc(OC(F)F)cc1)c1ccccc1	?	0.1%	?	-9.1%	-19.7%	22.4µM*
C=CS(=O)(=O)N(C(=C)C(=O)OC)S(C)(=O)=O	/	/	-80.7*	/	/	/
COc1ccc(/C=C\C(=O)c2c(O)ccc3c(C)cc(=O)oc23)cc1	-14.0%	-3.1%	?	-26.2%	-8.7%	-11.5%
COc1ccc(-c2cn3c(n2)sc2cc(C(=O)NCCC4=CCCCC4)ccc23)cc1	-2.0%	/	/	-13.8%[46.1 µM]	-6.9%	/
CC(C)C[C@H]1CNC(=S)N1C[C@H]1CCCN1C[C@H](CC(C)C)N1C[C@H](Cc2ccc(O)cc2)N(CCc2ccccc2)C1=S	-22.0%	/	-94.9*	/	3.7%	/
CCOc1ccc(OCC(O)CNC2CCN(Cc3ccccc3)CC2)cc1 (stereo not given)	?	1.58µM*	-64.4*	6.31µM*	-13.2%	?
NC(=O)NC(=O)COC(=O)/C=C/c1cccc(Br)c1	-14.9%	/	45.6	/	i	8.1%
Cc1cc(NC(=O)CSc2nnc(-c3ccccc3)o2)no1	-11.0%	7.2%[46.1 µM]	15.5	0.5%[46.1 µM]	-11.8%	2.5%
COc1ccc(OC)c(C2CC(=O)Oc3c2c(=O)n(C)c2ccccc32)c1 (stereo not given)	-19.5%	29.1%[46.1 µM]	1.6	-9.9%[46.1 µM]	-14.0%	/
COc1ccc(Cl)cc1NC(=O)CNC(c1ccccc1)c1ccccc1	-17.2%	?	16.6	2.51µM*	-18.8%	?
COc1ccc(Cl)cc1NC(=O)CN1CCC(NC(=O)C2CC2)CC1	-15.7%	?	-76.5*	-21.1%	0.1%	-17.4%
COc1ccc(-c2cn3nc(N4CCCC(C(=O)NCc5ccccc5OC)C4)sc3n2)cc1 (stereo not given)	-19.8%	/	0.0	9.2%[46.1 µM]	-16.8%	/
COc1ccc(-c2cc(C)no2)cc1S(=O)(=O)N1CCN(c2ccccc2F)CC1	?	/	?	?	i	7.08µM*
COc1ccc2c(c1)[C@@H](NC(=O)OCc1ccccc1)[C@H](C)[C@@H](c1ccccc1)N2C(=O)NC(C)C	/	/	-10.3	/	/	/
COc1ccc(/C=C2/SC(=O)N(CCC(=O)Nc3ccccc3)C2=O)cc1OC	/	-0.7%	-63.5*	/	/	24.6%
CCC(=O)N/C(=N/c1nc(C)cc(C)n1)Nc1ccccc1	-8.5%	-6.4%	?	-4.4%	-12.7%	-20.3%
COc1ccc(/C=C2\SC(=S)N(CCC(=O)N(CCO)c3ccccc3)C2=O)cc1OC	/	/	-60.1*	/	/	14.2%
Cc1ccc(S(=O)(=O)Nc2cc(Cl)c(O)cc2C)cc1	/	?	-69.9*	-11.9%	/	?
Cn1c(CNc2nc3ccccc3n2CCN2CCCCC2)nc2ccccc21	?	2.82µM*	51.0	-5.7%	i	?
O=C1CCN(Cc2cccn2-c2ccccn2)CCN1Cc1ccccc1C(F)(F)F	11.1%	/	/	/	-14.5%	/
O=C(NC1CC(=O)N(c2ccc(Cl)cc2)C1)C1CCCCC1 (stereo not given)	-10.5%	/	-9.3	12.1%[46.1 µM]	-4.5%	/
Cc1ccc(N(Cc2ccco2)C(=O)c2ccc(N3CCCCC3)c([N+](=O)[O-])c2)cc1	/	23.1µM*	-65.6*	?	/	?
CCN1/C(=C/C(C)=C/c2sc3ccccc3[n+]2CC)Sc2ccccc21	i	1.58µM*	-99.9*	1.12µM*	i	1µM*
CC(=O)Nc1cccc(Nc2nc3ccccc3n3c(C)nnc23)c1	-4.6%	/	-25.2	11.9%[46.1 µM]	-16.0%	/
Cc1ccc(OCCNC(=O)c2cncc(Br)c2)cc1C	?	8.6%	-107.3*	1.8%	?	-19.8%
